This note sets out measurements from the supplement of paper PMC7411054.

Conditions in all cases: treatment time: 24 h
Experiment [1] concerns A549-ACTB-RAB5A. Description: lowest phenotypically active concentration; higher = less potent. The gist of the method:
(§1)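 The reporter lines, fifteen in total and built by gene editing in A549, HepG2 and WPMY1 cells, used BFP for segmentation alongside GFP and RFP/FusionRed markers. Each was treated at 0.3, 1, 3 or 9 µM for 24 h in four wells and then imaged live, with live-cell features normalised to solvent control wells. Deviation meant ≥3 of 4 wells beyond the 95th percentile of control Euclidean distances; reproducibility meant a median replicate Pearson correlation above the 95th percentile of non-replicates. Only conditions meeting both were scored as phenotypically active.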

The test system of experiment [2] is A549-GM130-SQSTM1. The experiment is described as above. The gist of the method: as §1
Experiment [3] deals with A549-TUBA1B-RELA. Described as above. The gist of the method: as §1
Experiment [4] concerns HepG2-ACTB-RAB5A. Described as above. The gist of the method:
as §1

In experiment [5] the test system is WPMY1-GM130-SQSTM1. The experiment is described as above. The gist of the method: as §1
The test system of experiment [6] is A549-ACTB-RAB5A. Description: phenotypically active (imaging signature differs from DMSO and reproducible) at any of 0.3-9 uM (binary (1 = active, 0 = inactive)); higher = active. The gist of the method:
as §1

For a further experiment, the system named is A549-CANX-COX4. The description is as above. The gist of the method:
as §1

In experiment [7] the test system is A549-GM130-SQSTM1. The description is as above. The gist of the method: as §1
Another experiment relates to A549-TP53BP1-CLTA. The experiment is described as above. The gist of the method:
as §1

Experiment [8] concerns A549-TUBA1B-RELA. The experiment is described as above. The gist of the method: as §1
For experiment [9], the system named is HepG2-ACTB-RAB5A. The experiment is described as above. The gist of the method:
as §1

The test system of a further experiment is HepG2-CANX-COX4. The description is as above. The gist of the method: as §1
For a further experiment, the system named is HepG2-GM130-SQSTM1. The experiment is described as above. The gist of the method: as §1
The next experiment has as its system HepG2-TP53BP1-CLTA. Described as above. The gist of the method:
as §1

Another experiment relates to HepG2-TUBA1B-RELA. The experiment is described as above. The gist of the method: as §1
Another experiment deals with WPMY1-ACTB-RAB5A. The experiment is described as above. The gist of the method:
as §1

Another experiment has as its system WPMY1-CANX-COX4. The description is as above. The gist of the method:
as §1

Experiment [10] relates to WPMY1-GM130-SQSTM1. The experiment is described as above. The gist of the method:
as §1

For another experiment, the system named is WPMY1-TP53BP1-CLTA. Described as above. The gist of the method: as §1
In another experiment the test system is WPMY1-TUBA1B-RELA. Described as above. The gist of the method: as §1

Consider `CCSc1ccc2c(c1)N(CCCN1CCN(C)CC1)c1ccccc1S2` [thiethylperazine], for which the “lowest phenotypically active concentration” value in the experiment on A549-ACTB-RAB5A [1] stood at 3 µM; in the experiment with A549-GM130-SQSTM1 [2] it was 3 µM; in the experiment on A549-TUBA1B-RELA [3], 3 µM; with HepG2-ACTB-RAB5A [4], 9 µM; with WPMY1-GM130-SQSTM1 [5], 9 µM. Further, the phenotypically active in the experiment on A549-ACTB-RAB5A [6] was 1 (active); with A549-CANX-COX4, 0 (inactive); in the experiment with A549-GM130-SQSTM1 [7], 1 (active); in the experiment with A549-TP53BP1-CLTA, 0 (inactive); in the experiment on A549-TUBA1B-RELA [8] it was 1 (active); in the experiment on HepG2-ACTB-RAB5A [9] it was 1 (active). Also, the phenotypically active with HepG2-CANX-COX4 was 0 (inactive); in the experiment on HepG2-GM130-SQSTM1 it was 1 (active); with HepG2-TP53BP1-CLTA it was 0 (inactive); with HepG2-TUBA1B-RELA it was 1 (active); in the experiment with WPMY1-ACTB-RAB5A, 1 (active); with WPMY1-CANX-COX4, 1 (active). For the same molecule, the phenotypically active in the experiment with WPMY1-GM130-SQSTM1 [10], in the experiment with WPMY1-TP53BP1-CLTA and in the experiment on WPMY1-TUBA1B-RELA was 1 (active) each time.
Regarding `CN(C)CCCN1c2ccccc2Sc2ccc(C(F)(F)F)cc21` [triflupromazine], the “lowest phenotypically active concentration” value in the experiment on A549-ACTB-RAB5A [1] amounted to 3 µM; in the experiment on A549-GM130-SQSTM1 [2] it was 9 µM; in the experiment on A549-TUBA1B-RELA [3], 9 µM; in the experiment with HepG2-ACTB-RAB5A [4], 9 µM; in the experiment with WPMY1-GM130-SQSTM1 [5], 9 µM. In addition, the phenotypically active was 1 (active) in the experiment with A549-ACTB-RAB5A [6]; 0 (inactive) in the experiment on A549-CANX-COX4; 1 (active) in the experiment with A549-GM130-SQSTM1 [7]; 0 (inactive) in the experiment on A549-TP53BP1-CLTA; 1 (active) in the experiment with A549-TUBA1B-RELA [8]; 1 (active) in the experiment on HepG2-ACTB-RAB5A [9]. Besides, the phenotypically active is 0 (inactive) in the experiment with HepG2-CANX-COX4; 0 (inactive) in the experiment on HepG2-GM130-SQSTM1; 0 (inactive) with HepG2-TP53BP1-CLTA; 1 (active) in the experiment on HepG2-TUBA1B-RELA; 1 (active) in the experiment on WPMY1-ACTB-RAB5A; 1 (active) in the experiment on WPMY1-CANX-COX4. The results for the phenotypically active in the experiment on WPMY1-GM130-SQSTM1 [10], with WPMY1-TP53BP1-CLTA and in the experiment on WPMY1-TUBA1B-RELA were 1 (active), 0 (inactive) and 1 (active), respectively.
In the case of `CCCc1cc(C)n(C)c(=O)c1CN(C)C(=O)c1cc(-c2ccc(N3CCN(C(C)C)CC3)nc2)cc2c1cnn2C(C)C`, the “lowest phenotypically active concentration” value turned out to be 3 µM in the experiment on A549-ACTB-RAB5A [1]; 3 µM with A549-GM130-SQSTM1 [2]; 3 µM in the experiment with A549-TUBA1B-RELA [3]; 9 µM with HepG2-ACTB-RAB5A [4]; 3 µM in the experiment with WPMY1-GM130-SQSTM1 [5]. Also, the phenotypically active in the experiment with A549-ACTB-RAB5A [6] is 1 (active); in the experiment with A549-CANX-COX4 it was 0 (inactive); in the experiment on A549-GM130-SQSTM1 [7], 1 (active); with A549-TP53BP1-CLTA, 0 (inactive); in the experiment with A549-TUBA1B-RELA [8], 1 (active); with HepG2-ACTB-RAB5A [9], 1 (active). Also, the phenotypically active in the experiment on HepG2-CANX-COX4 was 0 (inactive); in the experiment with HepG2-GM130-SQSTM1, 1 (active); in the experiment on HepG2-TP53BP1-CLTA, 1 (active); in the experiment with HepG2-TUBA1B-RELA, 0 (inactive); in the experiment with WPMY1-ACTB-RAB5A, 1 (active); in the experiment on WPMY1-CANX-COX4, 1 (active). In addition, the phenotypically active in the experiment on WPMY1-GM130-SQSTM1 [10], in the experiment with WPMY1-TP53BP1-CLTA and with WPMY1-TUBA1B-RELA was 1 (active) throughout.
On to `O=C(NCCN1CCC(n2c(=O)[nH]c3ccccc32)CC1)c1cc2cc(F)ccc2[nH]1`, for which the “lowest phenotypically active concentration” value in the experiment on A549-ACTB-RAB5A [1] is 9 µM; in the experiment on A549-GM130-SQSTM1 [2], 9 µM; in the experiment on A549-TUBA1B-RELA [3] it was 3 µM; in the experiment on HepG2-ACTB-RAB5A [4], 9 µM; in the experiment on WPMY1-GM130-SQSTM1 [5], 9 µM. Besides, the phenotypically active in the experiment with A549-ACTB-RAB5A [6] was 1 (active); in the experiment on A549-CANX-COX4, 0 (inactive); in the experiment with A549-GM130-SQSTM1 [7], 1 (active); in the experiment with A549-TP53BP1-CLTA, 0 (inactive); in the experiment with A549-TUBA1B-RELA [8], 1 (active); in the experiment on HepG2-ACTB-RAB5A [9], 1 (active). Also, the phenotypically active in the experiment on HepG2-CANX-COX4, with HepG2-GM130-SQSTM1, in the experiment on HepG2-TP53BP1-CLTA, with HepG2-TUBA1B-RELA, with WPMY1-ACTB-RAB5A and in the experiment on WPMY1-CANX-COX4 was 1 (active) in each case. Also, the phenotypically active in the experiment on WPMY1-GM130-SQSTM1 [10], with WPMY1-TP53BP1-CLTA and with WPMY1-TUBA1B-RELA was 1 (active) throughout.
`CN(C)CCCN1c2ccccc2CCc2ccc(Cl)cc21` [clomipramine]: the “lowest phenotypically active concentration” value is 3 µM in the experiment with A549-ACTB-RAB5A [1]; 9 µM with A549-GM130-SQSTM1 [2]; 9 µM in the experiment on A549-TUBA1B-RELA [3]; 9 µM in the experiment with HepG2-ACTB-RAB5A [4]; 9 µM with WPMY1-GM130-SQSTM1 [5]. Further, the phenotypically active was 1 (active) in the experiment with A549-ACTB-RAB5A [6]; 0 (inactive) with A549-CANX-COX4; 1 (active) in the experiment on A549-GM130-SQSTM1 [7]; 0 (inactive) with A549-TP53BP1-CLTA; 1 (active) in the experiment on A549-TUBA1B-RELA [8]; 1 (active) in the experiment with HepG2-ACTB-RAB5A [9]. For the same molecule, the phenotypically active in the experiment on HepG2-CANX-COX4 was 0 (inactive); in the experiment on HepG2-GM130-SQSTM1, 0 (inactive); in the experiment on HepG2-TP53BP1-CLTA it was 1 (active); in the experiment with HepG2-TUBA1B-RELA, 1 (active); with WPMY1-ACTB-RAB5A, 1 (active); in the experiment on WPMY1-CANX-COX4 it was 1 (active). Moreover, the phenotypically active in the experiment with WPMY1-GM130-SQSTM1 [10], in the experiment with WPMY1-TP53BP1-CLTA and in the experiment with WPMY1-TUBA1B-RELA was 1 (active) each time.
